Assay results as given in PubChem BioAssay AID1159580 (chemical genetic matrix, 2015).
About 2,000 (36%) of roughly 5,500 compounds were called active. Inconclusive results (about 18%) are left out. Cut-off read from the data, not from the text of the source: active = normalized growth mostly below about 0.91 (no sharp cut-off); inconclusive = no clear call, values can overlap the other calls; inactive = mostly above about 0.92. This is one part of the list.

Assay: chemical genetic growth profiling, strain panel (AID 1159580);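 note: tested at 20 µM; growth read once vehicle control cultures reached saturation at 30 °C; 1 = growth at the plate median or of vehicle wells; lower values mean less growth of the strain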
Settings: S. cerevisiae deletion strains, growth OD
[1] = locus YAL021C, strain ccr4, stronger effect = lower value
[2] = locus YAL026C, strain drs2, stronger effect = lower value
[3] = locus YAL030W, strain snc1, stronger effect = lower value
[4] = locus YBL061C, strain skt5, stronger effect = lower value
[5] = locus YBR009C, strain hhf1, stronger effect = lower value
[6] = locus YBR023C, strain chs3, stronger effect = lower value
[7] = locus YBR171W, strain sec66, stronger effect = lower value
[8] = locus YBR231C, strain swc5, stronger effect = lower value
[9] = locus YBR279W, strain paf1, stronger effect = lower value
[10] = locus YCL011C, strain gbp2, stronger effect = lower value
[11] = locus YCL016C, strain dcc1, stronger effect = lower value
[12] = locus YCL061C, strain MRC1, stronger effect = lower value
[13] = locus YCL069W, strain vba3, stronger effect = lower value
[14] = locus YCR088W, strain abp1, stronger effect = lower value
[15] = locus YDL005C, strain med2, stronger effect = lower value
[16] = locus YDL040C, strain nat1, stronger effect = lower value
[17] = locus YDR001C, strain nth1, stronger effect = lower value
[18] = locus YDR069C, strain doa4, stronger effect = lower value
[19] = locus YDR137W, strain rgp1, stronger effect = lower value
[20] = locus YDR159W, strain sac3, stronger effect = lower value
[21] = locus YDR297W, strain sur2, stronger effect = lower value
[22] = locus YDR334W, strain swr1, stronger effect = lower value
[23] = locus YDR335W, strain msn5, stronger effect = lower value
[24] = locus YDR392W, strain spt3, stronger effect = lower value
[25] = locus YEL003W, strain gim4, stronger effect = lower value
[26] = locus YEL037C, strain rad23, stronger effect = lower value
[27] = locus YEL061C, strain CIN8 (second series), stronger effect = lower value
[28] = locus YER015W, strain faa2, stronger effect = lower value
[29] = locus YER016W, strain bim1, stronger effect = lower value
[30] = locus YER111C, strain swi4, stronger effect = lower value
[31] = locus YER155C, strain BEM2 (second series), stronger effect = lower value
[32] = locus YFR010W, strain ubp6, stronger effect = lower value
[33] = locus YGL167C, strain pmr1, stronger effect = lower value
[34] = locus YGL173C, strain kem1, stronger effect = lower value
[35] = locus YGL227W, strain vid30, stronger effect = lower value
[36] = locus YGL240W, strain doc1, stronger effect = lower value
[37] = locus YGL253W, strain hxk2, stronger effect = lower value
[38] = locus YHR013C, strain ard1, stronger effect = lower value
[39] = locus YHR027C, strain rpn1, stronger effect = lower value
[40] = locus YHR142W, strain chs7, stronger effect = lower value
[41] = locus YJL092W, strain hpr5, stronger effect = lower value
[42] = locus YJL095W, strain BCK1 (second series), stronger effect = lower value
[43] = locus YJL115W, strain asf1, stronger effect = lower value
[44] = locus YJL129C, strain trk1, stronger effect = lower value
[45] = locus YJL154C, strain vps35, stronger effect = lower value
[46] = locus YJL164C, strain tpk1, stronger effect = lower value
[47] = locus YJL166W, strain qcr8, stronger effect = lower value
[48] = locus YJL187C, strain SWE1, stronger effect = lower value
[49] = locus YKL160W, strain elf1, stronger effect = lower value
[50] = locus YKR026C, strain gcn3, stronger effect = lower value
[51] = locus YKR091W, strain srl3, stronger effect = lower value
[52] = locus YLL001W, strain dnm1, stronger effect = lower value
[53] = locus YLL026W, stronger effect = lower value
[54] = locus YLL041C, strain sdh2, stronger effect = lower value
[55] = locus YLR027C, strain aat2, stronger effect = lower value
[56] = locus YLR221C, strain rsa3, stronger effect = lower value
[57] = locus YLR258W, strain gsy2, stronger effect = lower value
[58] = locus YLR262C, strain YPT6 (second series), stronger effect = lower value
[59] = locus YLR320W, strain mms22, stronger effect = lower value
[60] = locus YLR342W, strain FKS1, stronger effect = lower value
[61] = locus YLR357W, strain rsc2, stronger effect = lower value
[62] = locus YLR370C, strain arc18, stronger effect = lower value
[63] = locus YLR384C, strain iki3, stronger effect = lower value
[64] = locus YML120C, strain ndi1, stronger effect = lower value
[65] = locus YMR058W, strain fet3, stronger effect = lower value
[66] = locus YMR125W, strain sto1, stronger effect = lower value
[67] = locus YMR129W, stronger effect = lower value
[68] = locus YMR205C, strain PFK2, stronger effect = lower value
[69] = locus YMR231W, strain pep5, stronger effect = lower value
[70] = locus YNL071W, strain lat1, stronger effect = lower value
[71] = locus YNL209W, strain ssb2, stronger effect = lower value
[72] = locus YNL248C, strain rpa49, stronger effect = lower value
[73] = locus YNL322C, strain KRE1 (second series), stronger effect = lower value
[74] = locus YNR049C, strain mso1, stronger effect = lower value
[75] = locus YOR001W, strain rrp6, stronger effect = lower value
[76] = locus YOR070C, strain gyp1, stronger effect = lower value
[77] = locus YOR080W, strain dia2, stronger effect = lower value
[78] = locus YOR083W, strain WHI5, stronger effect = lower value
[79] = locus YOR106W, strain vam3, stronger effect = lower value
[80] = locus YOR265W, strain rbl2, stronger effect = lower value
[81] = locus YOR270C, strain vph1, stronger effect = lower value
[82] = locus YOR290C, strain snf2, stronger effect = lower value
[83] = locus YPL051W, strain arl3, stronger effect = lower value
[84] = locus YPL078C, strain atp4, stronger effect = lower value
[85] = locus YPL106C, strain sse1, stronger effect = lower value
[86] = locus YPL240C, strain hsp82, stronger effect = lower value

Measured: normalized growth

OC1CC2CCCC(C1)N2Cc1ccccc1 (configuration not stated)
inactive: [1] 1.01 | [2] 0.993 | [3] 1 | [4] 0.932 | [5] 0.989 | [6] 1 | [7] 0.987 | [8] 0.988 | [9] 1 | [10] 1.01 | [11] 0.998 | [12] 0.997 | [13] 1 | [14] 1 | [15] 0.992 | [16] 0.998 | [17] 1 | [18] 0.989 | [19] 0.974 | [20] 0.963 | locus YDR195W, strain ref2 0.913 | [21] 0.998 | [22] 1.01 | [23] 1 | [24] 0.901 | [25] 1 | [26] 1 | [27] 1 | [28] 1 | [29] 0.986 | [30] 0.982 | [31] 0.989 | [32] 1 | [33] 0.99 | [34] 0.997 | [35] 0.986 | [36] 0.977 | [37] 0.989 | [38] 0.953 | [39] 1 | [40] 1.01 | [41] 1.02 | [42] 1 | [43] 1 | [44] 0.993 | [45] 1 | [46] 1 | [47] 0.998 | [48] 1 | [49] 1 | [50] 1 | [51] 0.999 | [52] 0.986 | [53] 0.988 | [54] 1 | [55] 1 | [56] 1 | [57] 0.986 | [58] 0.956 | [59] 0.99 | [60] 0.995 | [61] 0.959 | [62] 1.01 | [63] 0.996 | [64] 1.02 | [65] 1 | [66] 0.988 | [67] 0.994 | [68] 0.978 | [69] 1 | [70] 1.01 | [71] 1 | [72] 0.981 | [73] 1 | [74] 0.999 | [75] 1.01 | [76] 0.995 | [77] 0.998 | [78] 1.01 | [79] 1 | [80] 0.99 | [81] 0.99 | [82] 0.955 | [83] 1 | [84] 1 | [85] 0.98 | [86] 1

O=c1c(O)c(-c2ccc(O)c(O)c2)oc2c(O)c(O)cc(O)c12
inactive: [2] 0.954 | [3] 1 | [4] 0.925 | [5] 1.04 | [6] 0.929 | [7] 1.02 | [8] 0.927 | [9] 0.994 | [10] 1.01 | [11] 0.991 | [12] 0.989 | [13] 1.01 | [14] 1.02 | [15] 1.03 | [16] 1.02 | [17] 1.02 | [18] 0.906 | [19] 1.02 | locus YDR195W, strain ref2 1.01 | [21] 1 | [22] 0.983 | [23] 0.994 | [24] 1.04 | [25] 0.996 | [26] 0.987 | [27] 1.01 | [28] 0.98 | [29] 1.02 | [30] 0.942 | [31] 0.984 | [32] 0.932 | [33] 1.01 | [34] 0.947 | [35] 1.03 | [36] 1.11 | [37] 1 | [38] 0.931 | [39] 0.983 | locus YHR030C, strain SLT2, stronger effect = lower value 1 | locus YHR079C, strain IRE1, stronger effect = lower value 1.02 | [40] 0.891 | [41] 1.02 | [42] 0.993 | locus YJL095W, strain BCK1, stronger effect = lower value 1.02 | [43] 1.01 | [44] 1.08 | [45] 1.02 | [46] 0.959 | [47] 0.995 | [48] 0.997 | locus YJR066W, strain TOR1, stronger effect = lower value 0.967 | [49] 0.942 | [50] 1.01 | [51] 1.03 | [52] 1.03 | [53] 1.02 | [54] 1.01 | [55] 0.992 | locus YLR113W, strain HOG1, stronger effect = lower value 1.12 | [56] 0.981 | [57] 1.01 | [58] 0.919 | [59] 1.02 | [60] 0.967 | [61] 0.889 | [62] 0.938 | [63] 1.01 | [64] 1 | [65] 0.921 | [66] 1.03 | [67] 1.02 | [68] 1.06 | [69] 0.999 | [70] 1.01 | locus YNL183C, strain NPR1, stronger effect = lower value 0.997 | [71] 0.94 | [72] 1 | [73] 1.01 | [74] 1.02 | [75] 0.981 | [76] 1.01 | [77] 1.01 | [78] 0.931 | [79] 0.872 | locus YOR231W, strain MKK1, stronger effect = lower value 1.03 | [80] 1 | [81] 0.948 | [82] 0.962 | [83] 0.92 | [84] 0.963 | [85] 1 | [86] 0.994 | locus YPL256C, strain CLN2, stronger effect = lower value 1.04
active: [1] 0.864 | [20] 1.13 [resistant]
